These results are taken from the supplement of paper PMC3484114.

SMILES strings stand for the structures. ± gives the standard deviation.

The test system of this assay is OVCAR-3-derived ovarian cancer stem-like cells (spheroids). Briefly: cell growth relative to untreated control; higher = more growth (less inhibition). The note with it: 2.29 µM; 96 h. The procedure, abridged: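 After trypsin dissociation, OVCAR-3 spheroid-derived stem-like cells were placed in ultra-low attachment 96-well plates at 50,000 cells/mL in stem cell medium and preincubated for 24 h. Treatment at 2.29 uM followed for 96 h at 37°C, 5% CO2, with 4 replicate wells per compound. A 4 h TOX8 resazurin fluorescence read (ex 560/em 590 nm) gave viability, from which percent growth relative to untreated wells was derived after blank subtraction and Grubbs outlier removal.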
As for `CCCCCCCCCCCCCCCC[N+](C)(C)CCl`, the cell growth was determined as 104 ± 17%.
The value for `O=[n+]1c2c(n([O-])c3ccccc31)-c1cccc3cccc-2c13` was 92 ± 21%; that for `CCOC(=O)c1ccc(N=Cc2ccc(N(CCC#N)CCC#N)cc2)cc1` was 101 ± 20%.
With `O=[N+]([O-])c1ccc(N=Nc2c(O)[nH]c3ccccc23)c([N+](=O)[O-])c1`, the cell growth came to 132 ± 29%.
As to `COc1ccc2nc(NC(=O)C(=O)CC(=O)c3ccc(Cl)cc3)sc2c1`, the cell growth is 109 ± 40%.
On to `COC(=O)/C(=N\NC(=O)c1ccccc1O)C(C#N)c1ccccc1` (centres undefined), for which the cell growth was 99.9 ± 33%.
`OC[C@H]1O[C@@H](n2cnc3cncnc32)[C@H](O)[C@@H]1O`: the cell growth came to 10.4 ± 3.1%.
The value for `O=C1/C(=C/c2cccs2)Oc2ccccc21` was 94 ± 12%; that for `Cc1c2cnccc2c(C)c2c1c1ccccc1n2CCOC(=O)c1ccccc1` was 127 ± 35%.
On to `O=C(N=Nc1c(O)[nH]c2ccccc12)c1ccccc1O`, for which the cell growth was determined as 105 ± 11%.
Turning to `CC1=NC(C(C)C)C(=O)O1` (centres undefined), the cell growth amounted to 122 ± 74%.
The value for `NC(=O)C#CC(N)=O` was 55.9 ± 13%.
For `CCOc1ccccc1NC(=O)CC1Sc2ccccc2NC1=O` (centres undefined) the value was 70.6 ± 14%; for `N[C@H](C(=O)O)[C@@H]1CC(Cl)=NO1`, 85.3 ± 21%.
Compound `COc1ccc2cc3[n+](cc2c1OC)CCc1cc2c(cc1-3)OCO2` had a cell growth of 57.3 ± 7.4%.
The value for `C[C@]12CC[C@@H]3c4ccccc4CC[C@H]3[C@@H]1CC[C@@H]2O` was 229 ± 23%; that for `CC(CN1CC(=O)NC(=O)C1)N1CC(=O)NC(=O)C1` (centres undefined) was 221 ± 43%.
As to `CN/N=C(\C)C(CN1CCCCC1)C(C1=C(O)c2ccccc2OC1)c1ccccc1` (centres undefined), the cell growth came to 94.9 ± 41%.
For `[O-][S+]1c2ccccc2N=C(c2cccc3ccccc23)CC1c1cccc2ccccc12` (centres undefined), the cell growth stood at 84.1 ± 16%.
